According to PubChem BioAssay:
Unmarked numbers belong to inactive results. Active and inactive are the calls of the source.

test: PSAC antagonists in infected red cells, primary screen, cell-based, P. falciparum Indochina, OD700, 2 h (AID 1155);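 further: lysis reports solute entry through the parasite surface anion channel PSAC; channel blockers reduce lysis of infected cells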; conditions: P. falciparum Indochina infected erythrocytes, osmotic lysis OD700; higher = more signal, called active from +8 up or from −8 down

SMILES	z-score
CCOC(=O)C[C@H]1[C@H](OC(=O)Cc2ccc3c(c2)OCO3)[C@@H](NC(=O)c2ccc3ccccc3n2)c2cc(OCCCO)ccc2N1C(=O)c1ccccc1	1.32
COc1ccc([Si](C)(C)[C@@H]2[C@@H](CC(=O)N(CCO)Cc3ccccc3)O[C@]3(C(=O)N(Cc4cccc(N5CCCCC5=O)c4)c4ccccc43)[C@H]2C)cc1	1.85
C=C[C@@H](OC)[C@H](OC(=O)Nc1ccc(OC)cc1)c1ccc(O)c(F)c1	0.517
CCCCCC1=C2CNC(C)(C(=O)OC)C=C2C(C)C1=O (stereo not given)	0.0544
O=C1NC(=O)C2C1C=CC(C(O)c1ccco1)N2Nc1ccc(Cl)cc1Cl (stereo not given)	1.31
CCC#CCN(Cc1ccccc1Br)[C@H](/C=C/C1CC1)[C@@H](O)Cc1ccccc1	-0.834
COc1ccc([Si](C)(C)[C@@H]2[C@@H](CC(=O)N3Cc4ccccc4C[C@H]3CO)O[C@]3(C(=O)N(Cc4ccc(N5C(=O)c6cccc7cccc5c67)cc4)c4ccccc43)[C@H]2C)cc1	1.49
[N-]=[N+]=Nc1ccccc1C[C@@]1(C(=O)NCCN2CCOCC2)N=C(c2ccc(OCCCO)cc2)O[C@@H]1c1ccccc1N=[N+]=[N-]	30.8 (active)
CC1=C2[C@@H](CCc3ccccc3)OB(O)C[C@@H]2[C@@H]2C(=O)N(Cc3ccccc3)C(=O)[C@@H]2C1	1.28
CC1CC/C=C\[C@H]2OC34C=CCN(Cc5ccccc5)C(=O)[C@H]3N(C(CO)C(C)C)C(=O)[C@@H]4C2C(=O)O1 (stereo not given in full)	0.667
COc1cccc(C)c1NC(=O)O[C@H]1[C@H](OC(=O)Nc2ccc3c(c2)OCO3)[C@@H](OC(=O)Nc2ccc3c(c2)OCO3)[C@@H](OC)O[C@@H]1CO	1.26
Cc1ccccc1C(O)C1C=CC2C(=O)NC(=O)C2N1Nc1ccccn1 (stereo not given)	0.608
CCCCC(=C=CC[C@H](O)c1ccc(OCCO)cc1)CCO	1.77
CC(c1ccccc1)C(O)C1C=CC2C(=O)N(C)C(=O)C2N1Nc1ccccc1 (stereo not given)	0.782
C=CCC(OC(C)=O)[C@@H]1[C@@H](N(Cc2ccc(-c3cccc(C(F)(F)F)c3)o2)C(=O)Cc2ccc(OC)cc2)c2cc(OCCCO)ccc2N1C(=O)c1ccc(-c2ccccc2)cc1 (stereo not given in full)	-0.393
Cc1ccc(S[C@]2(C(=O)NC(C)C)CC(=O)N(Cc3cc(C(F)(F)F)cc(C(F)(F)F)c3)[C@@H]2c2ccc(CO)cc2)cc1	0.812
CCOC(=O)C[C@H]1[C@H](OC(=O)c2cc3ccccc3oc2=O)[C@@H](NC(=O)CC(C)C)c2cc(OCCCO)ccc2N1C(=O)c1ccc2ccccc2n1	1.25
COc1ccc(CCNC(=O)[C@@]2(c3ccc([N+](=O)[O-])cc3)CC(=O)N(C3CCCCC3)[C@@H]2c2ccc(CO)cc2)cc1	-0.0966

SMILES	z-score
C[C@@H]1NC(=O)[C@@H](Cc2ccccc2)NC(=O)[C@@]23C(=O)N[C@@H](Cc4ccccc4)C2[C@H](C)[C@@]2(C)O[C@H]2C3/C=C/C/C=C\CNC1=O (stereo not given in full)	0.581
CCC1=C2CN(Cc3ccccc3)[C@@H](C(=O)Cc3ccccc3)C2C=CCC1 (stereo not given in full)	-1.13
N#Cc1ccc(NN2C(C(O)c3ccc(Br)cc3)C=CC3C(=O)N(c4ccccc4)C(=O)C32)cc1 (stereo not given)	2.9
OCCCC1=CC(c2ccc(CN3CCCC3)cc2)N(Cc2cc3c(cc2Br)OCO3)CC1 (stereo not given)	0.63
O=C(O)[C@@H]1C[C@@H]2C(=O)N3CCC[C@H]3C(=O)N2[C@@H]1c1ccc(O)cc1	-0.325
CC(C)[Si]1(C(C)C)OCc2cc(-c3ccc(-c4ccc(Cl)c(Cl)c4)o3)nc(-c3ccccc3)c21	0.394
COc1ccc([Si](C)(C)[C@@H]2[C@@H](CCO)O[C@]3(C(=O)N(Cc4ccccc4)c4ccc(N5C(=O)c6cccc7cccc5c67)cc43)[C@H]2C)cc1	2.2
C=C[C@H](C)[C@H](OC(=O)Nc1ccc(SC)cc1)c1ccc(OCCO)cc1	15.6 (active)
CCOC(=O)C[C@H]1[C@H](OC(=O)c2cc3ccccc3oc2=O)[C@@H](NC(=O)c2ccc3ccccc3n2)c2cc(OCCCO)ccc2N1C(=O)Cc1ccc(OC)cc1	1.33
O=C(NCCN1CCOCC1)[C@@H]1c2ccccc2C(=O)N(Cc2ccccc2Cl)[C@H]1c1ccc(CO)cc1	0.466
COC(=O)[C@@]1(Cc2ccc(F)cc2)[C@H]2c3cc(C(=O)N4CCCC4)n(Cc4ccc(C)c(F)c4F)c3C[C@H]2CN1C(=O)c1ccccc1	0.806
CCCCC(CC)C(O)C1C=CC2C(=O)N(c3ccccc3)C(=O)C2N1Nc1ccccc1F (stereo not given)	-0.686
[N-]=[N+]=Nc1ccccc1C[C@]1(C(=O)O)COC(c2ccc(OCCCO)cc2)=N1	8.27 (active)
CC(=O)NCCCC[C@@H]1NC(=O)[C@@H]2C[C@H](C(=O)NCCCCCN)[C@H](c3cccc(OCCO)c3)N2C1=O	-0.543
COc1ccc(C#Cc2ccc3c(c2)[C@]2(C(=O)N3)[C@H](c3ccc(OCCO)cc3)N3[C@H](c4ccccc4)[C@H](c4ccccc4)OC(=O)[C@H]3[C@@H]2C(=O)NC[C@H](O)c2ccccc2)cc1	1.76
CC(C)NC(=O)[C@@]1(C)c2ccccc2C(=O)N(Cc2ccc(OC(F)(F)F)cc2)[C@H]1c1ccc(CO)cc1	0.857
CCCC[C@@H](O)C1=C(COC)C[C@H]2C(=O)N(Cc3ccccc3)C(=O)[C@H]2[C@H]1CO	-0.384
